Screening data (PubChem BioAssay)
DT40 TDP1 CPT = DT40-hTDP1 cell growth loss with CPT. Potency, µM (doses to about 46.2 µM), for the others: at the top dose activity change, negative = growth inhibition, actives largely listed as inhibitors. chicken DT40 Tdp1-/-;hTDP1 cells + 20 nM CPT, ATP luminescence, 48 h. 420,000 compounds, 12% hits; note: potency is the fitted concentration of half-maximal effect; nearly all actives have a fitted effect of over 55% in size
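Chicken DT40 Tdp1-/- cells stably complemented with human TDP1 were seeded at 400 cells/well in medium containing 20 nM camptothecin, exposed to pin-transferred compounds, and grown at 37 °C for at least 48 hr. Viability was read as ATP luminescence.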
IL-1B inflam inh = inflammasome signaling inhibition, IL-1 beta readout; THP-1 LPS/ATP IL-1B secretion, AlphaLISA, 16 h; stronger effect = lower value; activity change, % at 57.5 µM; 360,000 compounds, 4.7% hits; in the data active = activity change below about -50%; inconclusive = mostly about -30% to -49%
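Secreted IL-1B measured by AlphaLISA bead assay after 16 h compound exposure of THP-1 cells; compounds (final up to 57.5 uM) added 1 h before LPS (250 ng/mL) and ATP (1.25 mM) stimulation; lower signal means less secretion.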
HT1080 IDH1KD tx = kills HT-1080 cells with IDH1 knockdown | HT-1080 IDH1 knockdown viability, ATP luminescence, 48 h | Potency, µM (titrated, usually from 46.1 µM), inactives show at the highest dose activity, negative = toxicity, usual class: cytotoxic | 360,000 compounds, 2% hits;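 note: potency is the fitted concentration of half-maximal effect; 0% = DMSO wells and -100% = cell-free medium wells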
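Cytotoxicity counter-line: IDH1KD HT-1080, 48 h, CellTiter-Glo. Curves classed by r2, magnitude and activity.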
TDP1 cell noCPT = qHTS for Inhibitors of human tyrosyl-DNA phosphodiesterase 1 (TDP1): qHTS in cells in absence of CPT | DT40 Tdp1-/- hTDP1 cells, no CPT, ATP luminescence, 48 h | 420,000 compounds, 15% hits | Potency, µM (doses to about 46.2 µM), for the others: top-dose activity change, negative = growth inhibition, most hits filed as inhibitors; note: potency is the fitted concentration of half-maximal effect; nearly all actives have a fitted effect of over 55% in size
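DT40 Tdp1-/-;hTDP1 cells, no CPT (DMSO vehicle only), 400 cells/well; compounds pin-transferred; ≥48 hr, 37 °C; CellTiter-Glo 30 min RT dark, luminescence read.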
HT1080NT lethal = kills 2HG-producing HT-1080-NT fibrosarcoma cells; 360,000 compounds, 1.6% hits; AID 686970; Potency, µM (doses to about 46.1 µM), for inactives: at the top dose activity, negative = less viability, usual class: cytotoxic; HT-1080-NT fibrosarcoma viability, CellTiter-Glo ATP luminescence, 48 h;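 note: NT is the 2HG producing partner of a matched IDH1 knockdown line; potency is the fitted concentration of half-maximal effect; 0% = DMSO-treated cells and -100% = media-only wells without cells; nearly all actives have a fitted effect of over 55% in size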
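Viability by CellTiter-Glo luminescence after 48 h compound exposure at 37C of HT-1080-NT cells (750/well, RPMI, 5% FBS). % activity scaled between DMSO wells and medium-only wells, then curve-fitted and categorized by curve class.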
* marks the source's active call; other numbers are inactive results; ? = inconclusive; / = not tested or not shown; ! = not active in a repeat; [ ] = dose if it differs, or a comment. Most compounds without a hit are left out; they make up all but 19% or so of the library. Unless noted, calls come from the whole dose curve; as a rule, active = well fitted curve in the direction sought with a large enough effect; inconclusive = small, poorly fitted or top-dose-only effect, or another doubt; inactive = no such curve, though single readings can be large; an effect the other way counts as inactive or inconclusive. Unless noted, % is set by controls: 0 for no effect and ±100 for the full control effect.

SMILES | DT40 TDP1 CPT | IL-1B inflam inh | HT1080 IDH1KD tx | TDP1 cell noCPT | HT1080NT lethal
CC(C)c1ccc(NC(=O)N2CCc3nc(NCc4cccc(Oc5ccccc5)c4)ncc3C2)cc1 | ? | 0 | ? | 16µM* | ?
O=C(c1cccc(C(=O)N2CCN(c3ccccc3F)CC2)c1)N1CCN(c2ccccc2F)CC1 | ? | -8 | -21% | 23µM* | -9%
CCN(C(=O)Cn1nnc2sc3c(c2c1=O)CCC(C(C)(C)C)C3)c1cccc(C)c1 (stereo unspecified) | 16µM* | / | / | 21µM* | /
Cc1cc(C)c2c(CC(=O)NN(C)C)coc2c1 | 29% | -12 | 23% | -10% | -8%
Cc1sc2ncnc(Sc3ccccc3C(=O)O)c2c1C | 9% | 0 | -3% | 12% | -2%
COc1cc(C2CC(=O)Oc3c(C(CCN4CCCC(C)C4)c4ccc(N(C)C)cc4)c(OC)cc(OC)c32)cc(OC)c1OC (stereo unspecified) | -29% | ? | -1% | -29% | -6%
CC1CN(C(=O)CCC(=O)N2CCN(c3cccc(C(F)(F)F)c3)CC2)c2ccccc2O1 (stereo unspecified) | 18µM* | -22 | -21% | 21µM* | -7%
CCOc1cc(/C=C2\N=C(SC)SC2=O)cc([N+](=O)[O-])c1OC(C)=O | 18µM* | 18 | 11% | ? | 4%
O=C(NCc1cccnc1)c1ccc(COc2ccccc2Br)cc1 | 7% | -87* | -25% | ? | -5%
COC(=O)C1(C(=O)OC)C[C@H](/C=C/c2ccccc2)N(Cc2ccccc2OC)[C@@H]1c1cccs1 | 26µM* | -1 | -9% | 23µM* | -14%
OC(COc1ccc2cc(Br)ccc2c1)CN1CCOCC1 (stereo unspecified) | 18µM* | -26 | ? | ? | -27%
CC12CC(c3ccccc3O1)C(C(=O)N1CCOCC1)C(=O)N2 (stereo unspecified) | -1% | 4 | 23% | -4% | 4%
Cc1ccccc1OCC(=O)N/N=C1\CC(=O)CC(C)(C)C1 | -14% | -12 | -2% | 1% | 0%
CCc1ccc(-n2c(=S)sc3c(=O)[nH]c(SCC(=O)NC4CCCCC4)nc32)cc1 | -9% | 21 | -2% | -2% | 5%
Cc1ccc(S(=O)(=O)c2nc(-c3ccc(F)cc3)oc2SCC(N)=O)cc1 | 0% | 0 | -18% | -9% | -16%
CC1CCCC(NC(=O)CSc2nnc(C(F)(F)F)n2C)C1C (stereo unspecified) | -22% | 1 | 0% | 16% | 2%[9.24 µM]
COC(=O)N/N=C(\C)c1ccc(C)c([N+](=O)[O-])c1 | -12% | -4 | 15% | ? | 20%
O=C1c2ccc(Cl)cc2S(=O)(=O)c2cccc(C(=O)N3CCN(c4ncc(Br)cn4)CC3)c21 | ? | ? | 17% | 21µM* | 10%
Cc1cc(C)cc(NC(=O)N2CCC(CN3CCCCCC3)CC2)c1 | -50% | / | / | ? | /
COC(=O)C1CCN(Cc2ccc3c(c2)CN(C(=O)c2cc(C)oc2C)CCO3)CC1 | 22%[9.04 µM] | / | / | -17% | /
CCC(=O)N(C)CCc1cc2c(c(OC)c1/C=N/NC(=O)c1ccc(Br)cc1)OCO2 | -26% | -13 | 7% | -19% | 6%
O=C(NCCc1ccccc1)C1CCN(C(=O)c2sccc2-n2cccc2)CC1 | -7% | -3 | 6% | ? | -1%
CNC(C)C(=O)NC(C(=O)N1CCCC1C(=O)NNc1ccccc1)C(C)C (stereo unspecified) | 21% | 20 | 2.3µM* | 0% | 1.3µM*
Cc1nn(C2CCS(=O)(=O)C2)c(C)c1C=O (stereo unspecified) | ? | 29 | 18% | 21µM* | 10%
COc1ccc(Br)cc1CN1CCCC(C(=O)N2CCCCC2)C1 (stereo unspecified) | -22% | -3 | -20% | -22% | -3%
Cc1ccc(S(=O)(=O)c2cc3cc(Br)ccc3oc2=O)cc1 | 5% | -21 | -1% | 0% | 2%
COCCCn1c(=O)c2sccc2n(Cc2cccc(C)c2)c1=O | ? | 8 | -1% | ? | 3%
